Assay results: the supplement of paper PMC12532568
Structures can show the parent of a compound that is named as a salt.

Test system: Danio rerio larvae Tg(actc1b:ZsGreen-LC3), 3 dpf
Assay: LC3 puncta relative area vs vehicle, with NH4Cl (autophagic flux) (log2 fold change); higher = more autophagy
Settings: 10 µM; treatment time 16 h; NH4Cl: + 100 mM, 4 h
Experimental: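 Transgenic Tg(actc1b:ZsGreen-map1lc3) zebrafish larvae (2 dpf) were treated for 16 h with Tocris library compounds at 10 µM (n = 12 larvae per compound). Skeletal-muscle LC3 puncta area relative to body area was measured by high-content confocal imaging before and after 4 h of 100 mM NH4Cl (autophagic flux), normalised to vehicle (DMSO), and reported as log2 fold change.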

Row | Compound | LC3 puncta (log2)
1 | c1ccc2nc(N3CCNCC3)ccc2c1 [Quipazine dimaleate] | 0.278
2 | c1ccc2c(c1)OCC(C1=NCCN1)O2 (configuration not stated) [Idazoxan hydrochloride] | 0.662
3 | C=CCN1CC[C@]23c4c5ccc(O)c4O[C@H]2C(=O)CC[C@@]3(O)[C@H]1C5 [Naloxone hydrochloride] | 0.232
4 | CN1C[C@H](CNC(=O)OCc2ccccc2)C[C@@H]2c3cccc4c3c(cn4C)C[C@H]21 [Metergoline] | 0.408
5 | NC(C(=O)O)c1nn[nH]n1 (racemic) [(RS)-(Tetrazol-5-yl)glycine] | 0.357
6 | S=C(NC1CCCCC1)N1CCC(c2cnc[nH]2)CC1 [Thioperamide] | 0.48
7 | CCCN(CCC)C1CCc2cccc(O)c2C1 (configuration not stated) [8-Hydroxy-DPAT hydrobromide] | 0.325
8 | c1ccc(CC(c2ccccc2)N2CCCCC2)cc1 (configuration not stated) [(?)-1-(1,2-Diphenylethyl)piperidine maleate] | 0.216
9 | O=C(O)Cc1cccnc1C(=O)O [Homoquinolinic acid] | 0.499
10 | CCC(Oc1ccc(Cl)cc1)C(=O)OC1C[C@H]2CC[C@@H](C1)N2C (some centres not stated) [SM-21 maleate] | 0.294
11 | CC(C)[C@@]1(NC(=O)[C@@H]2C[C@@H]3c4cccc5[nH]cc(c45)C[C@H]3N(C)C2)O[C@@]2(O)[C@@H]3CCCN3C(=O)[C@H](Cc3ccccc3)N2C1=O [Dihydroergocristine mesylate] | 0.198
12 | CCCN(CCC)[C@@H]1CCc2c(OC)cccc2[C@@H]1C [(+)-UH 232 maleate] | 0.738
13 | Cc1ccc(C[N+](C)(C)C)o1 [5-Methylfurmethiodide] | 0.316
14 | O=C1CCCN1CC#CCN1CCCC1 [Oxotremorine sesquifumarate] | 0.192
15 | CN1C(=O)CCS(=O)(=O)C1c1ccc(Cl)cc1 (configuration not stated) [Chlormezanone] | 0.287
16 | Oc1ccc2c3c1O[C@H]1c4c(c5ccccc5n4Cc4ccccc4)C[C@@]4(O)C(C2)N(CC2CC2)CC[C@]314 [N-Benzylnaltrindole hydrochloride] | 0.945
17 | CN1[C@@H]2CC[C@H]1C[C@@H](OC(=O)c1cc(Cl)cc(Cl)c1)C2 | 0.686
18 | OC1CCCCC1N1CCC(c2ccccc2)CC1 (configuration not stated) [(?)-Vesamicol hydrochloride] | 0.751
19 | CC(CN)CC(=O)O (configuration not stated) [3-Methyl-GABA] | 0.425
20 | O=C(Cc1ccc(Cl)c(Cl)c1)N1CCCCC1CN1CCCC1 (configuration not stated) | 0.493
21 | c1ccc(CCCN2CCN(CCOC(c3ccccc3)c3ccccc3)CC2)cc1 | 0.346
22 | C[C@H](N)Cc1cnc[nH]1 | 0.58
23 | C=C(C)[C@H]1CN[C@H](C(=O)O)[C@H]1CC(=O)O [Kainic acid] | 0.23
24 | C(=C\c1ccccc1)/CN1CCN(CCOC(c2ccccc2)c2ccccc2)CC1 | 0.791
25 | CN(C(=O)Cc1ccccc1)C(CN1CCCC1)c1ccccc1 (configuration not stated) [N-MPPP Hydrochloride] | 0.566
26 | NCC(CS(=O)(=O)O)c1ccc(Cl)cc1 (configuration not stated) [Saclofen] | -0.0138
27 | Cc1[nH]c2ccc(O)cc2c1CCN [2-Methyl-5-hydroxytryptamine hydrochloride] | 0.337
